Laboratory results: PubChem BioAssay (EPA / NIEHS)
Records with an inconclusive call do not appear. Some structures have more than one record in an assay (separate samples or runs), and their calls can disagree. Calls of active or inactive are those of the source. The calls were made as follows, unless noted: active = hit-call score of the fitted dose curve at least 0.9, where 1 is the maximum; inactive = score below 0.9.

What was measured:
[1] = ACEA_ER_80hr: ACEA Biosciences xCELLigence Real-Time Cell Analysis on Estrogen Receptor Agonism for Proliferation (AID 2282667; active = hit-call score of the fitted dose curve at least 0.9, where 1 is the maximum); settings: T47D proliferation, impedance (xCELLigence), 80 h
How it was run: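 Cell-growth kinetics were measured by impedance in T47D cells treated continuously with compound (top 100 uM final, 1:4 steps, 8 points). Activity at 80 h was scored as signal gain over the DMSO baseline.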

[2] = ATG_CRE_CIS: Attagene CIS-FACTORIAL HepG2 Assay for human cAMP Responsive Element (CRE) binding protein 3 (AID 2282926); settings: HepG2 CRE cis-reporter, Attagene multiplexed mRNA; actives raise or lower the signal
How it was run: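 We dosed HepG2 cells bearing multiple cis-promoter reporter units for 24 h and measured reporter mRNA by RT-PCR with capillary electrophoresis detection. Bidirectional concentration-response fitting used DMSO as negative control.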

[3] = biological target: CCAAT/enhancer-binding protein beta (Homo sapiens) (UniProt P17676); experiment: ATG_C_EBP_CIS: Attagene CIS-FACTORIAL HepG2 Assay for human CCAAT/Enhancer Binding Protein (C/EBP) beta (AID 2282927); settings: HepG2 Attagene cis-factorial transcription factor reporter; actives raise or lower the signal
Sequence of CCAAT/enhancer-binding protein beta (Homo sapiens) (P17676 whole entry, looked up, the tested form may be a part): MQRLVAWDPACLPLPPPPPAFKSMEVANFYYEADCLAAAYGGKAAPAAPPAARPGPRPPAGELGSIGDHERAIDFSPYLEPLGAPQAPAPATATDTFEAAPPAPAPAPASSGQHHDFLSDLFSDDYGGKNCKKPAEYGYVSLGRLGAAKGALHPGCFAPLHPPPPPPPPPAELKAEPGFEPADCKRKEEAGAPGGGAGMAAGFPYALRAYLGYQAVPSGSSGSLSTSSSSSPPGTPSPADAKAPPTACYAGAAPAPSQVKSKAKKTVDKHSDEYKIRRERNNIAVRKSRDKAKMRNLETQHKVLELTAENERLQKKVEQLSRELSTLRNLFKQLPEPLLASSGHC
How it was run: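 Endogenous C/EBPb-driven reporter transcripts measured in transfected human HepG2 cells at 24 h via RT-PCR and capillary electrophoresis of labelled fragments. Activity fitted in both directions relative to DMSO baseline.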

[4] = ATG_CMV_CIS: Attagene CIS-FACTORIAL HepG2 Assay for human CMV (Internal Marker) (AID 2282928); settings: HepG2 CMV promoter reporter, transcription factor profiling; actives raise or lower the signal;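 also: endpoint acts as a background internal control marker rather than a target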
How it was run: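 Cell system: HepG2, transiently transfected multiple reporter units under cis promoters. Exposure: 24 h. Detection: RT-PCR, FAM labeling, HpaI digestion, capillary electrophoresis. Analysis: bidirectional, DMSO baseline.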

[5] = ATG_DR4_LXR_CIS: Attagene CIS-FACTORIAL HepG2 Assay for human Liver X Receptor (LXR), DR4 submotif (AID 2282929); settings: HepG2 Attagene DR4 cis-reporter, mRNA transcription; actives raise or lower the signal
How it was run: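 After transient transfection with multiplexed cis-promoter reporter units, HepG2 cells received test chemicals for 24 h. Reporter mRNA induction, detected by fluorescence after RT-PCR and capillary electrophoresis, was scored relative to DMSO.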

[6] = biological target: Aryl hydrocarbon receptor (Homo sapiens) (UniProt P35869); experiment: ATG_Ahr_CIS: Attagene CIS-FACTORIAL HepG2 Assay for human Aryl Hydrocarbon Receptor (Ahr) (AID 2282930); settings: HepG2 AhR cis-factorial reporter transcription; actives raise or lower the signal
Sequence of Aryl hydrocarbon receptor (Homo sapiens) (P35869 whole entry, looked up): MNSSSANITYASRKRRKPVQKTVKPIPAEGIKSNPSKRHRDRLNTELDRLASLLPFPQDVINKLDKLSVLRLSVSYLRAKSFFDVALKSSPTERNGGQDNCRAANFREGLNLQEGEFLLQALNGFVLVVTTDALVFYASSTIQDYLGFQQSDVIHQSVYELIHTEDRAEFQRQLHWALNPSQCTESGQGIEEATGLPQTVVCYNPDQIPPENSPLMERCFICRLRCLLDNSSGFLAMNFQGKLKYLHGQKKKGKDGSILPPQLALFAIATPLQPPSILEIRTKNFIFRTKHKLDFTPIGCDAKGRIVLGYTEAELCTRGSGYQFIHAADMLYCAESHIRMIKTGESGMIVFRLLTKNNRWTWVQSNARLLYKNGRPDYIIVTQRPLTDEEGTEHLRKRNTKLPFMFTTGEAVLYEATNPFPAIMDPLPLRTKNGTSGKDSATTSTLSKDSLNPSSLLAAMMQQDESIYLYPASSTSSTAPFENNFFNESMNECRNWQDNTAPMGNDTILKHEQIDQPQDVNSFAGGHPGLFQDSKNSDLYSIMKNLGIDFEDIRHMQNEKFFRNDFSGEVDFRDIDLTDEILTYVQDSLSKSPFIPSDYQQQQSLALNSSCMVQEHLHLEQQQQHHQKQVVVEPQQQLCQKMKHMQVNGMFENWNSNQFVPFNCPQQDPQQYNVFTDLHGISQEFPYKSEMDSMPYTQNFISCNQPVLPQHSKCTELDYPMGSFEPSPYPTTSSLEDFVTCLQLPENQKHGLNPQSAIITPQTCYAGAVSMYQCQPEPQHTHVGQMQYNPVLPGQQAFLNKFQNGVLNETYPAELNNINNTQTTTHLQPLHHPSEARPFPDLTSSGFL
How it was run: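 Reporter mRNA levels, quantified by RT-PCR and fluorescent capillary electrophoresis, reflect endogenous AhR transcriptional activity in HepG2 cells carrying transfected cis-promoter reporter constructs. Readout at 24 h post-dose; gain or loss fitted against DMSO baseline.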

[7] = ATG_AP_1_CIS: Attagene CIS-FACTORIAL HepG2 Assay for human Activator Protein 1 (AP-1) (AID 2282931); settings: HepG2 Attagene cis-factorial AP-1 reporter mRNA; actives raise or lower the signal
How it was run: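 After 24 h incubation with test chemical, RNA from transfected HepG2 cells was reverse-transcribed, amplified, fluorescently labelled and digested before capillary electrophoresis. Reporters were driven by cis-regulatory promoters; activity fitted bidirectionally versus DMSO.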

[8] = ATG_AP_2_CIS: Attagene CIS-FACTORIAL HepG2 Assay for human Activator Protein 2 (AP-2) (AID 2282932); settings: HepG2 AP-2 cis-reporter, Attagene transcription factor profiling; actives raise or lower the signal
How it was run: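 HepG2, transient MRTU transfection, cis-regulated reporters; 24 h compound exposure; RNA isolated, RT-PCR, 6-FAM labelling, HpaI digest, CE fluorescence. DMSO = negative control/baseline, bidirectional fit.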

[9] = ATG_BRE_CIS: Attagene CIS-FACTORIAL HepG2 Assay for human Bone Morphogenetic Protein (BMP) Response Element (BRE) (AID 2282933); settings: HepG2 BMP response element reporter, Attagene transcription factor profiling; actives raise or lower the signal
How it was run: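 Read-out: reporter mRNA induction quantified by RT-PCR and capillary electrophoresis after 24 h chemical exposure of transfected HepG2 cells. Endogenous factor activity on the BMP response element; gain or loss fitted against DMSO baseline.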

[10] = biological target: Retinoic acid receptor alpha (Homo sapiens) (UniProt P10276); experiment: ATG_DR5_RAR_CIS: Attagene CIS-FACTORIAL HepG2 Assay for human Retinoic Acid Receptor Alpha (RARE), DR5 submotif (AID 2282934); settings: HepG2 Attagene cis-factorial RARE DR5 reporter, mRNA; actives raise or lower the signal;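 as to AC50: reporter responds to endogenous RAR alpha beta and gamma in HepG2 not RARA alone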
Sequence of Retinoic acid receptor alpha (Homo sapiens) (P10276 whole entry, looked up): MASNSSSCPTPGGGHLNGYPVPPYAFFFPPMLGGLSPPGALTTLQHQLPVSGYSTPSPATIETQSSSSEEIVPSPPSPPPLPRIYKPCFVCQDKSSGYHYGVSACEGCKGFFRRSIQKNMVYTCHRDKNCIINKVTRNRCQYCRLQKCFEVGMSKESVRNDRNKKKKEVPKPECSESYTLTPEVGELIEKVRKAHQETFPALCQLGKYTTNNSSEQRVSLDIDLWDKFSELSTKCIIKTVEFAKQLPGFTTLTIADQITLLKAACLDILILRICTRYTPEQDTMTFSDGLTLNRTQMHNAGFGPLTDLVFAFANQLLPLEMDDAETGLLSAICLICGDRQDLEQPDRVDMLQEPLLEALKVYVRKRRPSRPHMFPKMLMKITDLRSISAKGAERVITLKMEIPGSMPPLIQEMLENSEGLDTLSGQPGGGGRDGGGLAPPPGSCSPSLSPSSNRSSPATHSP
How it was run: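 Reporter transcripts from a DR5-regulated unit, measured via RT-PCR plus capillary electrophoresis, reflect endogenous RAR activity in transiently transfected human HepG2 liver cells. Exposure lasted 24 h; gain or loss of signal scored against DMSO.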

[11] = biological target: Transcription factor E2F1 (Homo sapiens) (UniProt Q01094); experiment: ATG_E2F_CIS: Attagene CIS-FACTORIAL HepG2 Assay for human E2F Transcription Factor 1 (AID 2282935); settings: HepG2 Attagene cis-reporter, E2F reporter RNA transcripts; actives raise or lower the signal
Sequence of Transcription factor E2F1 (Homo sapiens) (Q01094 whole entry, looked up): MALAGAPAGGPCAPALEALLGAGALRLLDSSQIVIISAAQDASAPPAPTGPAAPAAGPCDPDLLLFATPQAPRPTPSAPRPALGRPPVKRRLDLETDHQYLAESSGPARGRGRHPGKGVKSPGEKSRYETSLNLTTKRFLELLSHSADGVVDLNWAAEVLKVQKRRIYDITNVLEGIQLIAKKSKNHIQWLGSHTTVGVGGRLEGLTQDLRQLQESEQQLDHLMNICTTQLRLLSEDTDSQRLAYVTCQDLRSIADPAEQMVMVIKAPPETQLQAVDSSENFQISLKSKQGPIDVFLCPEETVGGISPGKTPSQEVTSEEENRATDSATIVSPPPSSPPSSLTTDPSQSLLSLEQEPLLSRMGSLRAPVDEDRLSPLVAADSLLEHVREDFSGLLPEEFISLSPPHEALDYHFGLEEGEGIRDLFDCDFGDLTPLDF
How it was run: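 Cis-element reporter mRNA induction in transiently transfected HepG2, 24 h exposure. Activity fitted in both directions relative to DMSO negative control.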

[12] = ATG_E_Box_CIS: Attagene CIS-FACTORIAL HepG2 Assay for human Enhancer Box (E-box) (AID 2282936); settings: HepG2 E-box cis-reporter transcription, actives raise or lower the signal
How it was run: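 Cells: HepG2 (human liver), transient MRTU transfection. Exposure 24 h. RNA → oligo(dT) RT → PCR → 6-FAM label → HpaI → CE. Activity fitted both directions relative to DMSO.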

[13] = ATG_M_61_CIS: Attagene CIS-FACTORIAL HepG2 Assay for M61 Transcription Factor (Internal Marker) (AID 2282937); settings: HepG2 Attagene CIS-FACTORIAL M61 internal marker reporter; actives raise or lower the signal
How it was run: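 Using transiently transfected HepG2 liver cells, reporter transcript levels were assessed 24 h post-dosing by RT-PCR and capillary electrophoresis. Changes in either direction were fitted relative to DMSO controls.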

[14] = ATG_EGR_CIS: Attagene CIS-FACTORIAL HepG2 Assay for human Early Growth Response 1 (EGR1) (AID 2282938); settings: HepG2 Attagene CIS-FACTORIAL EGR reporter mRNA; actives raise or lower the signal
How it was run: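 Fluorescent capillary-electrophoresis signal of reporter cDNA fragments serves as read-out. HepG2 cells bear transiently transfected cis-promoter reporter units and are exposed 24 h; gain- or loss-of-signal is fitted against DMSO.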

[15] = ATG_M_19_CIS: Attagene CIS-FACTORIAL HepG2 Assay for M19 Transcription Factor (Internal Marker) (AID 2282939); settings: HepG2 Attagene CIS-FACTORIAL M19 internal marker reporter; actives raise or lower the signal
How it was run: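 Readout: fluorescent reporter-transcript fragments by capillary electrophoresis after RT-PCR. Human HepG2 liver cells carried transfected MRTU constructs reporting endogenous transcription-factor activity; exposure 24 h. Gain or loss of signal fitted relative to DMSO.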

[16] = ATG_ERE_CIS: Attagene CIS-FACTORIAL HepG2 Assay for Estrogen Response Element (ERE) (AID 2282940); settings: HepG2 ERE cis-reporter, Attagene RNA transcript; actives raise or lower the signal
How it was run: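 Readout: reporter mRNA induction by RT-PCR, FAM-labelled primer extension, HpaI digestion and capillary electrophoresis, 24 h after dosing transfected HepG2 cells. Endogenous transcription factors act on cis-element-regulated reporters. Gain or loss fitted against DMSO.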

[17] = ATG_Ets_CIS: Attagene CIS-FACTORIAL HepG2 Assay for human Erythroblast Transformation Specific (ETS) (AID 2282941); settings: HepG2 ETS cis-reporter transcription, actives raise or lower the signal
How it was run: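 After transient cis-reporter transfection, HepG2 cells receive test chemical for 24 h. Reporter mRNA levels, measured by RT-PCR and capillary electrophoresis fluorescence, are analysed bidirectionally relative to the DMSO baseline.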

[18] = biological target: Hepatocyte nuclear factor 3-beta (Homo sapiens) (UniProt Q9Y261); experiment: ATG_FoxA2_CIS: Attagene CIS-FACTORIAL HepG2 Assay for human Forkhead box A2 (FOXA2) (AID 2282942); settings: HepG2 cis-reporter transcription factor activity, 24 h; actives raise or lower the signal
Sequence of Hepatocyte nuclear factor 3-beta (Homo sapiens) (Q9Y261 whole entry, looked up, the tested form may be a part): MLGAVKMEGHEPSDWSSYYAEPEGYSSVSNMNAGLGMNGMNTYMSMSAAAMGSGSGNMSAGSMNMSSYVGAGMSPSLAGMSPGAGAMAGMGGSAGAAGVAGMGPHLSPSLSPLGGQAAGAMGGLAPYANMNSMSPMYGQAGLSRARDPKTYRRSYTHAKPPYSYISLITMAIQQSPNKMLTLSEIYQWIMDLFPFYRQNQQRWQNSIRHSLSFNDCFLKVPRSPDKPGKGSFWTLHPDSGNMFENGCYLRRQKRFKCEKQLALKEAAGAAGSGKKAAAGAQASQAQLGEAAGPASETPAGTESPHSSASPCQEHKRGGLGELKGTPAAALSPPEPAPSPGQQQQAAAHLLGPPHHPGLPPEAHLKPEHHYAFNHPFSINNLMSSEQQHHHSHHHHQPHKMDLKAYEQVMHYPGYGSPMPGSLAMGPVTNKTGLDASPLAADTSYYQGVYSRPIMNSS
How it was run: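 Fluorescence signal of reporter cDNA fragments, separated by capillary electrophoresis, reflects endogenous transcription factor activity in transfected HepG2 after 24 h. Both increases and decreases fitted against DMSO.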

[19] = ATG_FoxO_CIS: Attagene CIS-FACTORIAL HepG2 Assay for human Forkhead box O (FoxO) (AID 2282943); settings: HepG2 Attagene cis-reporter, FoxO element, mRNA; actives raise or lower the signal
How it was run: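 Endogenous transcription factor activity read from multiplexed cis-promoter reporter transcripts in transiently transfected HepG2, 24 h after dosing. Reporter RNA measured via RT-PCR plus capillary electrophoresis of FAM-labeled products; gain or loss relative to DMSO.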

[20] = ATG_GATA_CIS: Attagene CIS-FACTORIAL HepG2 Assay for human GATA Binding Protein (AID 2282944); settings: HepG2 GATA cis-element reporter, Attagene multiplex mRNA; actives raise or lower the signal
How it was run: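 Read-out: fluorescent reporter mRNA fragments resolved by capillary electrophoresis after RT-PCR. Human liver HepG2 cells carried transiently transfected cis-regulated reporter constructs; chemicals incubated 24 h; gain or loss of signal fitted relative to DMSO.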

Measured: AC50

FC(F)(F)C(F)(F)C(F)(F)C(F)(F)C(F)(F)C(F)(F)C(F)(F)I
active: [16] 5.59 µM
inactive: all other assays above

COC(=O)C1CCC(C(=O)OC)CC1 (configuration not stated)
active: [16] 20.5 µM
inactive: [1] | [2] | [3] | [4] | [5] | [6] | [7] | [8] | [9] | [10] | [11] | [12] | [13] | [14] | [15] | [16] | [17] | [18] | [19] | [20]

CCCCCCCCCCCCCCCC[N+](C)(C)Cc1ccccc1
active: [4] 44.8 µM | [5] 24.9 µM | [8] 51.9 µM | [12] 47.1 µM
inactive: all other assays above

O=C(OCCOCCOCCOC(=O)c1ccccc1)c1ccccc1
active: [1] 10.8 µM | [16] 0.62 µM
inactive: all other assays above

Cc1cccc(N(C)C)c1
inactive: all assays above

CCN(CC)c1ccc2c(C)cc(=O)oc2c1
active: [2] 30.7 µM | [4] 26.5 µM | [9] 143 µM
inactive: all other assays above

C=CC(=O)OCC(F)(F)C(F)(F)C(F)(F)C(F)(F)COC(=O)C=C
active: [2] 43.5 µM | [3] 50 µM | [4] 58.1 µM | [5] 31.3 µM | [7] 50 µM | [10] 60.6 µM | [12] 34.9 µM | [14] 63 µM
inactive: all other assays above

OC[C@@H](O)[C@@H](O)[C@H](O)[C@@H](O)CO
active: [16] 30.6 µM
inactive: [1] | [2] | [3] | [4] | [5] | [6] | [7] | [8] | [9] | [10] | [11] | [12] | [13] | [14] | [15] | [16] | [17] | [18] | [19] | [20]

O=C(O)C(F)(F)C(F)(F)F
inactive: all assays above

C=C(C)C(=O)OCC(F)(F)C(F)(F)C(F)(F)C(F)(F)C(F)(F)C(F)(F)C(F)(F)F
active: [16] 16.2 µM
inactive: all other assays above

Nc1ccc(Oc2cccc(Oc3ccc(N)cc3)c2)cc1
active: [2] 145 µM | [4] 45.1 µM | [5] 25.4 µM | [11] 33.4 µM | [12] 179 µM | [14] 26.2 µM | [15] 51.5 µM | [17] 112 µM | [19] 163 µM | [20] 135 µM
inactive: [1] | [3] | [6] | [7] | [8] | [9] | [10] | [13] | [16] | [18]

FC(F)(I)C(F)(F)C(F)(F)C(F)(F)I
active: [1] 0.312 µM | [16] 0.291 µM
inactive: all other assays above
